# Experimental data taken from the supplement of paper PMC12636033.
# ± gives the standard deviation of the averaged measurements. Over roughly 33,000 sequences, “E-score (rank enrichment, -0.5 to 0.5)” has its median near -0.0068; the highest 2% begin near 0.24. Only a selection was taken, and the highest values are over-represented in it overall.
# Tested on: muMax20 (Max(13-93) K31hArg/K57hArg, M65Nle)
# Assay: PBM 8-mer E-score (E-score (rank enrichment, -0.5 to 0.5)); higher = stronger preferential binding
# Description: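 Protein binding microarray (universal PBM chip covering all 10-mers in fixed probe flanks) with chemically synthesized human Max(13-93) bHLH-LZ analogs (not full-length Max) bearing noncanonical residues (hArg, Tha, Aib, Nle at 65) and aromatic Cys staples. Read-out per 8-mer (and its reverse complement): E-score (rank-based enrichment, -0.5 to 0.5) and Z-score of median probe intensity.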
row,Sequence,PBM 8-mer E-score
1,GTAGACTA,-0.0707 ± 0.066
2,CTAATTAA,0.0707 ± 0.041
3,ATCATGTA,0.108 ± 0.027
4,AAACTCGG,-0.00029 ± 0.062
5,CTATCTTC,0.137 ± 0.013
6,CAGTATGA,0.138 ± 0.084
7,GGTTATAA,0.145 ± 0.068
8,AACCACGT,0.369 ± 0.057
9,GCACGTTA,0.0863 ± 0.14
10,ACCCACGT,0.341 ± 0.11
11,CAATGGTA,0.0785 ± 0.022
12,ACCGCTTA,-0.0621 ± 0.13
13,ACCCCCTG,-0.181 ± 0.16
14,CACTGACC,-0.132 ± 0.086
15,GGGGGACC,-0.296 ± 0.013
16,ACGTATCA,0.243 ± 0.11
17,GCAGGTGA,-0.0216 ± 0.0013
18,ACCACAGG,-0.113 ± 0.031
19,CGGTTCCA,-0.282 ± 0.0036
20,CATGATAA,0.263 ± 0.034
21,CCCGCCCA,0.317 ± 0.073
22,GTTGGTAA,0.0564 ± 0.03
23,TAGTTATA,0.288 ± 0.068
24,AGTGTGTC,-0.0164 ± 0.029
25,ATGTTTGC,0.119 ± 0.034

row,Sequence,PBM 8-mer E-score
1,CAGTGCTA,-0.08 ± 0.053
2,ACTTTGAT,0.142 ± 0.062
3,CTAGGGAA,0.00576 ± 0.011
4,AAGATAAC,0.172 ± 0.07
5,ACGGCCGG,-0.2416 ± 0.0019
6,CCCGCCCC,0.273 ± 0.057
7,AGGGGAAG,-0.0693 ± 0.071
8,AAACACGA,0.194 ± 0.04
9,CATGATTC,0.0292 ± 0.013
10,CGTCGGGC,-0.152 ± 0.008
11,ACCCACGC,0.109 ± 0.027
12,GTACTACA,0.262 ± 0.072
13,AGCGCTCC,-0.263 ± 0.015
14,CAGAGCTA,-0.25 ± 0.013
15,GGAAACAA,0.0706 ± 0.057
16,ACGCACAA,0.0465 ± 0.071
17,ATTACTCC,0.182 ± 0.07
18,ACTATAGA,0.117 ± 0.049
19,GATCTATA,-0.0926 ± 0.0098
20,ACGGCACC,-0.104 ± 0.13
21,CCTCGATC,-0.0647 ± 0.046
22,GTGTATAA,0.1625 ± 0.0011
23,ACTGCATG,-0.0337 ± 0.13
24,ATTACAGC,-0.00666 ± 0.05
25,CATTGCGG,-0.148 ± 0.13

row,Sequence,PBM 8-mer E-score
1,ATAGCGTA,-0.019 ± 0.055
2,TAACAATA,0.257 ± 0.033
3,CACAATAA,0.151 ± 0.0047
4,ACACGTAC,0.137 ± 0.036
5,ACGATGCC,-0.151 ± 0.016
6,TACAAGAA,0.2 ± 0.064
7,GAAAAGGC,0.3 ± 0.074
8,CTCGTACA,0.041 ± 0.08
9,ATACCTCC,-0.0216 ± 0.038
10,ATATTCAT,0.287 ± 0.04
11,CGAGGGAG,0.0101 ± 0.048
12,TCATGTAA,0.112 ± 0.08
13,AATGCAAC,0.197 ± 0.047
14,AAAATCAA,0.0939 ± 0.085
15,GACAAAAA,0.144 ± 0.007
16,CAGTGGGG,-0.0911 ± 0.22
17,CTGGTCTC,-0.256 ± 0.045
18,CATAGCAC,0.258 ± 0.0042
19,AAATCAAT,0.192 ± 0.01
20,CTCCCAGC,-0.118 ± 0.04
21,ACTATGGC,-0.0571 ± 0.07
22,GAACGAAA,0.0569 ± 0.079
23,AACGGCCT,0.269 ± 0.11
24,CAGATCCG,-0.166 ± 0.073
25,ACGTGCTA,0.278 ± 0.041

row,Sequence,PBM 8-mer E-score
1,ATAAAAAA,0.189 ± 0.02
2,GCCTCAGA,-0.218 ± 0.018
3,ACGTGTTA,0.321 ± 0.015
4,TGCCTGAA,-0.00136 ± 0.071
5,GGGTGGTA,-0.00184 ± 0.074
6,ACGATAGA,-0.0358 ± 0.083
7,CGAAGCTA,-0.176 ± 0.022
8,ATCCCGCG,-0.0553 ± 0.1
9,GTTATACA,0.195 ± 0.095
10,AACGTGGC,0.0382 ± 0.033
11,CGGTTCAC,-0.245 ± 0.053
12,AAAATATA,0.21 ± 0.055
13,AAAAAATA,0.271 ± 0.019
14,GTAGCTCA,-0.0957 ± 0.0039
15,TGAGAACA,0.115 ± 0.095
16,GATAGTCA,0.117 ± 0.051
17,CACGGGCG,-0.217 ± 0.14
18,AAATGTAC,0.238 ± 0.048
19,CAAGGTAA,0.0156 ± 0.05
20,AATGCAAG,0.0709 ± 0.08
21,AAGCACGT,0.297 ± 0.12
22,CGCGAACC,-0.2495 ± 0.00081
23,AATAAACC,0.175 ± 0.022
24,AAATAATA,0.232 ± 0.013
25,GTATGAGA,0.161 ± 0.072

row,Sequence,PBM 8-mer E-score
1,ACATGCTC,0.237 ± 0.091
2,ATCCAGCC,-0.09 ± 0.07
3,AAATACAC,0.273 ± 0.038
4,TATAGTCA,0.246 ± 0.027
5,ATCCTACA,-0.0539 ± 0.011
6,CCATAGTA,0.0366 ± 0.064
7,CTCAAACA,0.079 ± 0.12
8,GGTCGGCA,-0.172 ± 0.038
9,ACATGGTC,0.245 ± 0.08
10,CTTGTATC,0.0905 ± 0.026
11,AACATGGA,0.135 ± 0.0038
12,CTGTTATA,0.179 ± 0.097
13,AGCACGCA,0.00177 ± 0.16
14,ACTGTATA,0.255 ± 0.011
15,GACGTGAA,-0.111 ± 0.032
16,CGGTACAC,-0.0567 ± 0.015
17,CGACAAGA,-0.0978 ± 0.12
18,ATTGCTGG,-0.0565 ± 0.13
19,ACTTTCAT,0.0117 ± 0.13
20,ACAAAAAA,0.249 ± 0.033
21,CTTATAAA,0.191 ± 0.0045
22,AACCTGAA,0.0509 ± 0.081
23,AGTAACAG,0.142 ± 0.024
24,GTCTCTGA,-0.161 ± 0.093
25,AAACATAA,0.246 ± 0.1

row,Sequence,PBM 8-mer E-score
1,ATGTTACC,0.106 ± 0.016
2,AGCCTGCA,0.0231 ± 0.12
3,ATAATACG,0.19 ± 0.015
4,ACCAACAT,0.0339 ± 0.18
5,TTGTACAA,0.284 ± 0.073
6,CTACATAG,0.138 ± 0.14
7,ATTAGATA,0.262 ± 0.057
8,ACATCATG,0.07 ± 0.031
9,AACATGTG,0.353 ± 0.042
10,CTAATAAC,0.19 ± 0.074
11,TCCGCGCA,-0.113 ± 0.072
12,AAGTCACA,0.029 ± 0.056
13,ATCTGGTA,-0.00159 ± 0.021
14,CATATTTA,0.288 ± 0.0037
15,ACATACAG,0.242 ± 0.017
16,CAATTTGA,0.246 ± 0.051
17,GATGTTGA,-0.00209 ± 0.012
18,ATTATTAA,0.212 ± 0.035
19,CTAACTAA,0.00786 ± 0.039
20,TACGTGCA,0.155 ± 0.0056
21,GTTAACTA,0.213 ± 0.0029
22,GTTTCAAA,0.162 ± 0.01
23,CAATAATA,0.304 ± 0.0083
24,CACTATAA,0.0282 ± 0.15
25,ACCGCCTA,-0.0164 ± 0.2

row,Sequence,PBM 8-mer E-score
1,AATATTCC,0.149 ± 0.012
2,AGGCGGAG,-0.00941 ± 0.016
3,GGAGAGCC,-0.211 ± 0.032
4,ATCCACCA,0.068 ± 0.024
5,TAAATCAA,0.261 ± 0.01
6,ACTCCTCT,-0.0496 ± 0.01
7,AACGCGTG,0.144 ± 0.01
8,ATGTATTA,0.22 ± 0.012
9,AGCATGTA,0.228 ± 0.034
10,ACGTGAGG,0.111 ± 0.1
11,ATAACGTA,0.24 ± 0.0069
12,ATATAACC,0.171 ± 0.041
13,TAATCACA,0.264 ± 0.042
14,ATATAAGA,0.262 ± 0.064
15,CCGGATAA,-0.0458 ± 0.13
16,ATACAACC,-0.0691 ± 0.073
17,AAGTCTTC,0.0741 ± 0.052
18,ATAACCGG,-0.0406 ± 0.073
19,AGTTTATC,0.138 ± 0.08
20,AAGTGATC,0.074 ± 0.034
21,ATTGGATA,-0.0183 ± 0.031
22,ATGATTAC,0.149 ± 0.044
